In PubChem BioAssay (NCATS) one finds activity, negative = inhibition, redox activity (% of DA3003) and Potency data, which are given here for 29 compounds.

Values without a mark were called inactive. Results filed as inconclusive are left out. Activity calls are given as the source filed them. Calls follow the shape of the dose curve; as a rule, active = well fitted curve in the direction sought with a large enough effect; inconclusive = small, poorly fitted or top-dose-only effect, or another doubt; inactive = no such curve, though single readings can be large; an effect the other way counts as inactive or inconclusive. Where a SMILES comes first, the peptide text is derived from it.

The subject of assay [1] is Nanoluciferase (engineered Oplophorus gracilirostris luciferase). The experiment in a line: Primary Nanoluciferase (NLuc) qHTS assay for identification of artifact compounds. (AID 1845222).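 Also: NLuc secreted into diluted conditioned medium of S16 cells; series mostly up to about 54 µM; 0% = DMSO and -100% = no enzyme.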 In short, it runs like this:
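NLuc from S16 cell medium (1:55) plus test compounds, 15 min, room temperature. Luminescence after Nano-Glo (1:100) addition, 5 min.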
Background: Quantitative high-throughput screening tests each substance at several concentrations.

Assay [2] can be described thus: Primary redox qHTS assay for identification of artifact compounds. (AID 1845223).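 Also: 0% = DMSO and 100% = reference compound.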 The procedure, abridged:
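Amplex Red (25 uM) and HRP (250 mU/mL) in HBSS, with compounds for 15 min, then 250 uM DTT for 30 min, room temperature, dark. Fluorescence 525/598 nm read; normalized to DMSO and 10 uM DA3003; Hill fit.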

In the case of `O=C(O)[C@H]1Cc2ccccc2CN1`, the activity, negative = inhibition in assay [1] is 0% [at 6.45 µM]. Also, the redox activity (% of DA3003) in assay [2] is -3.86% [at 6.41 µM].
For `O=C(CCCCC1CCCCC1)N1CCC(c2cnc[nH]2)CC1`, the Potency entry in assay [1] and in assay [2] was “inactive” throughout.
On to `COc1cncc(C#Cc2ccccn2)c1`, for which the Potency result in assay [1] and in assay [2] was “inactive” in each case.
As to `Cc1c(Cc2ccc3ccccc3n2)c2cc(F)ccc2n1CC(=O)O`, the Potency result in assay [1] and in assay [2] was “inactive” in each case.
As to `Fc1ccc(-c2c3cccc(C(F)(F)F)c3nn2Cc2ccc(F)cc2Cl)cc1`, the Potency entry in assay [1] and in assay [2] was “inactive” each time.
With `O=C(OCC(O)CO[C@@H]1O[C@H](C(=O)O)[C@@H](O)[C@H](O)[C@H]1O)c1ccccc1` (stereo partly drawn), the Potency entry in assay [1] and in assay [2] was “inactive” each time.
With `Cc1nnc(-c2sc(NC(=O)[C@H](C(C)C)n3c(=O)[nH]c4ccccc4c3=O)nc2C)o1`, the Potency entry in assay [1] and in assay [2] was “inactive” throughout.
Turning to `FC(F)(F)c1nnc2c(Sc3ccccc3)nc3ccc(Cl)cc3n12`, the Potency entry in assay [1] and in assay [2] was “inactive” in each case.
With `CCCC(C(=O)O)c1c(C)nc2ccc(Cl)cc2c1-c1ccccc1` (stereo not drawn), the Potency entry in assay [1] and in assay [2] was “inactive” in each case.
For `CSCC1OC(n2cnc3c(N)ncnc32)C(O)C1O` (stereo not drawn), the Potency entry in assay [1] and in assay [2] was “inactive” in each case.
In the case of `CC(C)C1NC(=O)CNC(=O)C2CCCN2C(=O)C(Cc2c[nH]c3ccccc23)NC(=O)CNC(=O)C(Cc2ccc(O)cc2)NC(=O)CNC1=O` (stereo not drawn) (cyclo(GVGYGWP); configuration not given here), the Potency entry in assay [1] and in assay [2] was “inactive” in each case.
Turning to `CC1(C)CCC[C@]2(C)C1CC=C(CO)[C@H]2CC/C(=C/CO)CO` (stereo partly drawn), the Potency entry in assay [1] and in assay [2] was “inactive” each time.
As to `COc1c2cc(c(O)c1OC)CCCCC(O)CCc1ccc(O)c-2c1` (stereo not drawn), the Potency entry in assay [1] and in assay [2] was “inactive” throughout.
As to `CC1OC(O[C@@H]2[C@@H](O)[C@H](OC(=O)[C@]34CCC(C)(C)C[C@H]3C3=CCC5[C@@]6(C)CC[C@H](O[C@@H]7O[C@H](C(=O)O)[C@@H](O)[C@H](O[C@@H]8OC[C@@H](O)[C@H](O)[C@H]8O)[C@H]7O[C@@H]7O[C@H](CO)[C@H](O)[C@H](O)[C@H]7O)[C@@](C)(C=O)C6CC[C@@]5(C)[C@]3(C)C[C@H]4O)O[C@H](C)[C@@H]2OC2OC(C)C(OC3OCC(O)C(O)C3O)C(O)C2O)C(O)C(O)C1O` (stereo partly drawn), in assay [1], the activity, negative = inhibition is 2.13% [at 11.6 µM]. For the same compound, the redox activity (% of DA3003) in assay [2] was 19.3% [at 11.5 µM].
For `CCCSc1nc(NC2CC2c2ccc(F)c(F)c2)c2nnn(C3CC(OCCO)C(O)C3O)c2n1` (stereo not drawn), the Potency entry in assay [1] and in assay [2] was “inactive” throughout.
With `C=C1C2CCC3CC2(CC(O)C2(O)C1CC(OC1OC(CO)C(O)C(O)C1O)C2(C)C)CC3(C)O` (stereo not drawn), the Potency entry in assay [1] and in assay [2] was “inactive” in each case.
Consider `CC1(C)CC[C@]2(C(=O)O)[C@H](O)C[C@]3(C)C(=CCC4[C@@]5(C)CC[C@H](O[C@@H]6OC[C@@H](O)[C@H](O)[C@H]6O)[C@@](C)(C(=O)O)C5CC[C@]43C)[C@@H]2C1` (stereo partly drawn), for which the Potency entry in assay [1] and in assay [2] was “inactive” in each case.
Regarding `COC(=O)[C@]1(C)CCC[C@@]2(C)C(=O)CC[C@H]3C(=O)C=C(CC[C@@H]21)C3O` (stereo partly drawn), the Potency entry in assay [1] and in assay [2] was “inactive” each time.
On to `C/C=C(/C)C(=O)O[C@@H]1C[C@@H](OC(=O)/C(C)=C\C)[C@@]2(C)C3C(=O)C=C(C)C2C3C1(C)C`, for which the Potency entry in assay [1] and in assay [2] was “inactive” throughout.
Turning to `Nc1nc2c(nc(Sc3ccc(Cl)cc3)n2[C@@H]2O[C@@H]3COP(=O)(O)O[C@H]3[C@H]2O)c(=O)[nH]1`, the Potency result in assay [1] and in assay [2] was “inactive” in each case.
Regarding `N#Cc1cccc(-c2c[nH]c3ncnc(N4CCOCC4)c23)c1`, the Potency entry in assay [1] and in assay [2] was “inactive” in each case.
For `Cc1ccccc1N1CCN(S(=O)(=O)C[C@]23CC[C@H](C[C@@H]2NC(=O)[C@@H](N)CCS(C)(=O)=O)C3(C)C)CC1`, the Potency result in assay [1] and in assay [2] was “inactive” in each case.
Consider `CC1(C(=O)O)CCCC2(C)C3CCC4CC3(CCC12)CC4C(=O)O` (stereo not drawn), for which the Potency entry in assay [1] and in assay [2] was “inactive” in each case.
For the compound `CC(=O)[C@@H]1C[C@H](C(C)(C)O[C@@H]2O[C@H](CO)[C@@H](O)[C@H](O)[C@H]2O)CC[C@@]2(CO)OC(=O)C[C@@H]12`, the Potency result in assay [1] and in assay [2] was “inactive” throughout.
As for `COc1cc(/C=C/C(=O)O[C@@H]2C[C@@](O)(C(=O)O)C[C@@H](O)[C@@H]2O)ccc1O`, the Potency result in assay [1] and in assay [2] was “inactive” in each case.
Consider `COc1cc2c(c(O)c1OC/C=C(\C)CC/C=C(/C)CCC=C(C)C)CN(C(CCC(=O)O)C(=O)O)C2=O` (stereo not drawn), for which the Potency entry in assay [1] and in assay [2] was “inactive” each time.
Consider `Cc1occc(=O)c1O[C@@H]1O[C@H](CO[C@@H]2OC[C@](O)(CO)[C@H]2O)[C@@H](O)[C@H](O)[C@H]1O`, for which the Potency entry in assay [1] and in assay [2] was “inactive” throughout.
As for `Cc1ccc(COC(=O)N2CC[C@@H](CNc3ncccn3)[C@@H](F)C2)cc1`, the Potency result in assay [1] and in assay [2] was “inactive” each time.
Consider `O=C(/C=C/c1ccc(O)cc1)OCC1OC(O)C(OC2OC(CO)C(O)C(O)C2O)C(O)C1O` (stereo not drawn), for which the Potency entry in assay [1] and in assay [2] was “inactive” in each case.
